HCMV inh: blocks human cytomegalovirus replication; activity change, negative = inhibition, % at 57.5 µM; HFF cells, HCMV-luciferase reporter, 72 h; stronger effect = lower value; 410,000 tested, 4.5% active; AID 1259415; in the data active = activity change below about -60%; inconclusive = no clear call, values can overlap the other calls; inactive = above about -39%; also: % is scaled to controls: 0 for no effect and ±100 for the full control effect
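After 16 h attachment at 37C, HFF cells received test compound and HCMV-luciferase (1 PFU/cell); reporter luminescence read 72 h later, data normalized against buffer-only and known inhibitor Salinomycin.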
Pf growth 48h: inhibits P. falciparum growth in the first generation, 48 h | P. falciparum luciferase growth in erythrocytes, 48 h | Potency, µM (top dose mostly 28.7 µM), without a hit: at the highest dose activity change, negative = inhibition, usual class: inhibitors | 310,000 tested, 5.9% active | AID 504832; also: potency is read from the fitted curve at half-maximal effect; % is scaled to controls: 0 for no effect and ±100 for the full control effect
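Luciferase-expressing parasites in RBCs, 2% Hct / 0.1% parasitemia final; RPMI 1640 + 0.5% Albumax; 37 C, 5% CO2, one generation; luminescence read-out, lower signal = inhibition.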
Pf growth 96h: P. falciparum growth inhibition at 96 hours; P. falciparum luciferase reporter growth, 96 h; 320,000 tested, 6.9% active; Potency, µM (series often up to 28.7 µM), for the others: top-dose activity change, negative = inhibition, most hits filed as inhibitors; also: potency is read from the fitted curve at half-maximal effect; % is scaled to controls: 0 for no effect and ±100 for the full control effect
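Delayed-death screen, second-generation endpoint: infected erythrocytes, 2% hematocrit, 0.05% parasitemia final; 96 hours at 37 C, 5% CO2; luciferase detection reagent; luminescence decrease equals reduced growth.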
Sm TGR inh: inhibitors of Schistosoma mansoni thioredoxin glutathione reductase. 360,000 tested, 3% active. purified TGR, DTNB reduction, TNB absorbance 405 nm. Potency, µM (series often up to 114 µM), inactives show at the highest dose activity change, negative = inhibition, usual class: inhibitors. Q962Y6. AID 485364; also: potency is read from the fitted curve at half-maximal effect; % is scaled to controls: 0 for no effect and ±100 for the full control effect; nearly all actives have a fitted effect of over 60% in size
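Kinetic colorimetric format: TGR-catalysed, NADPH-driven DTNB reduction monitored via TNB absorbance. Enzyme dispensed at 20 nM; compound exposure 15 min at room temperature before reaction start.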
HCV inh: HCV inhibition; Potency, µM (top dose mostly 41.8 µM), without a hit: top-dose activity change, negative = inhibition, actives largely listed as inhibitors; 340,000 tested, 3.4% active; Huh7.5.1 HCVcc-Cre infection, luciferase reporter, 44 h; also: potency is read from the fitted curve at half-maximal effect; % is scaled to controls: 0 for no effect and ±100 for the full control effect
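Compounds are dispensed onto cells plated 4 h earlier at 1,000 per well, with HCVcc-Cre virus (about 0.5 moi) added next. Following 44 h of culture, luminescent signal is measured for 15 sec after 15 min with substrate at room temperature.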
SARS PLP yeast: blocks SARS-CoV papain-like protease in a yeast assay; S. cerevisiae expressing SARS-CoV PLpro, growth rescue; Potency, µM (series often up to 32.9 µM), without a hit: at the top dose activity, positive = growth rescue, actives largely listed as activators; 330,000 tested, 0.19% active; AID 485353; calls by dose curve; also: potency is read from the fitted curve at half-maximal effect; 0% is about no effect; nearly all actives have a fitted effect of over 55% in size
Numbers without * were called inactive; ? = inconclusive; / = not tested or not shown; [ ] = dose if it differs, or a comment. Shown are actives, neighbours in structure and some others; about 15% of the full set was active somewhere. Unless noted, calls follow the shape of the dose curve; as a rule, active = well fitted curve in the direction sought with a large enough effect; inconclusive = small, poorly fitted or top-dose-only effect, or another doubt; inactive = no such curve, though single readings can be large; an effect the other way counts as inactive or inconclusive.

SMILES	HCMV inh	Pf growth 48h	Pf growth 96h	Sm TGR inh	HCV inh	SARS PLP yeast
CCN1C(=O)/C(=C2/Sc3ccc(OC)cc3N2C)SC1=Nc1ccc(OC)cc1	30	0%	9.3µM*	10%	1%	-2%
Cc1cccc(Cn2cc(/C=C/[N+](=O)[O-])c3ccccc32)c1	-99*	3.7µM*	-3%	0%	?	-38%
COc1ccc(OC)c(NC(=O)NCCc2c[nH]c3ccccc23)c1	-87*	?	-14%	6%	?	-1%
Cc1ccc2c(c1)N(CC(=O)N1CCCCC1)C(=O)C(C)O2 (stereo not given)	-6	2%	9.3µM*	-5%	-5%	12%
CCCn1c2c(c(=N)c3c1CCC3)CCC2	-74*	0.37µM*	?	-3%	?	-1%
CCOc1ccccc1-c1nc(-c2ccc(NC(=O)c3ccc(Br)o3)cc2)no1	7	2.9µM*	29%	-7%	?	-6%
COC(=O)c1c(-c2ccc(Cl)cc2)noc1N1CCN(c2cccc(C)c2C)CC1	11	/	/	8%	/	/
CC(=O)c1ccc(N2CCN(C(=O)c3cc(S(=O)(=O)N4CCCCCC4)cn3C)CC2)cc1	4	/	/	-2%	/	/
CCOc1cc(C2C3=C(CC(C)(C)CC3=O)Nc3n[nH]c(C)c32)ccc1O (stereo not given)	-13	-3%	20%	-15%	25%	0%
Cc1cccc(-c2nc(SCC(=O)Nc3ccc4c(c3)OCCO4)c(-c3ccccc3)[nH]2)c1	-31	/	/	-3%	/	/
Cc1ccc(NC(=O)C2CCN(S(=O)(=O)c3ccc4c(c3)CCCN4C(=O)C3CCC3)CC2)cc1	-4	/	/	-8%	/	/
O=S1(=O)Nc2c(ccc3cccnc23)-c2ccccc21	/	2.6µM*	-1%[5.75 µM]	0%	?	-40%
Cc1cc(=O)[nH]c(/N=C(\N)Nc2cccc3ccccc23)n1	4	-2%	?	1%	-2%	6%
COc1cc(/C=N/NC(=O)c2nnn(-c3nonc3N)c2C)ccc1OCc1ccc(Cl)cc1	-61*	/	/	/	/	/
Cc1ccc(NC(=O)CN(C)Cc2nc3c(Br)cc(Br)cc3c(=O)[nH]2)cc1	-21	-1%	0%	0%	-16%	0%
CC(=O)OC(C)C1C2=C(C(=O)CC1(C)O)C(=O)c1c(ccc(-c3ccc4c(c3O)C(=O)C3=C(C4=O)C(C(C)OC(C)=O)C(C)(O)CC3=O)c1O)C2=O (stereo not given)	-68*	/	/	/	?	/
COc1cc(-c2cccs2)cc(=O)c2c(C)oc(C)c12	?	?	12µM*	40µM*	11µM*	9%
CCOC(=O)/C(N=Nc1ccc2c(c1)OCO2)=C(\C)O	100	400%	224%	-1%	-2%	1%
C=CCOC(=O)C1=C[C@@H](c2csc3ccccc23)C[C@@H](OCCCCO)O1	1	/	/	/	-28%	/
CCCc1nc2c(C)ccc(C)c2c(N)c1CC	-2	13µM*	9.3µM*	2%	?	5%
CCOc1ccc(CNC(=O)c2ccc3nc(C(C)C)oc3c2)cc1	1	/	/	1%	/	/
Cc1cccc(C)c1NC(=O)c1ccc2sc([C@H]3C[C@H](O)[C@@H](CO)O3)nc2c1	-7	/	/	/	/	/
CCCCCCCC/C=C\CCCCCCCC(=O)NCCc1ccc(O)c(O)c1	-17	10µM*	?	-17%	?	/
CCc1cccc2c(C(=O)CN3C(=O)NC4(CCc5ccccc54)C3=O)c[nH]c12 (stereo not given)	-69*	?	?	-13%	?	0%
C/C1=C2/[N-]C(C(CC(N)=O)[C@@]2(C)CCC(=O)NCC(C)OP(=O)([O-])O[C@H]2[C@@H](O)[C@@H](n3cnc4cc(C)c(C)cc43)O[C@@H]2CO)[C@]2(C)N=C(/C(C)=C3N=C(/C=C4N=C1C(CCC(N)=O)C\4(C)C)[C@@H](CCC(N)=O)[C@]\3(C)CC(N)=O)[C@@H](CCC(N)=O)[C@]2(C)CC(N)=O.CC(=O)O.[Co] (stereo not given in full)	/	0.85µM*	0.67µM*	/	/	/
OCCN1CCN(C2CCC(c3ccc(F)cc3)c3ccc(F)cc32)CC1 (stereo not given)	?	/	/	/	4µM*	/
CCOc1ccc(C(C)NC(=S)NCc2ccc(F)cc2)cc1 (stereo not given)	?	?	-19%	5%	?	?
